# Laboratory results: PubChem BioAssay (NCATS)
# Records with an inconclusive call do not appear. Where a call stands in place of a potency, no number is given. Calls of active or inactive are those of the source. The call rests on the fitted dose curve; in most records, active means well fitted inhibition curve with a large enough effect; inconclusive means small, poorly fitted or top-dose-only effect; inactive means flat fitted curve, though single readings scatter.
# Target: Glutathione peroxidase 1 (Homo sapiens) (UniProt P07203)
# Sequence (P07203 whole entry, looked up): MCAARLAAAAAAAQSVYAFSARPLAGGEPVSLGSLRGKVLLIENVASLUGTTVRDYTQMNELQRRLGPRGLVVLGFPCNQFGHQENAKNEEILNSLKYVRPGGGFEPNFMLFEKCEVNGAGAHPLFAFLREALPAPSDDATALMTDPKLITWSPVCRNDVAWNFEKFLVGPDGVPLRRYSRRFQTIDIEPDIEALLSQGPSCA
# Experiment: Primary qHTS Assay for Inhibitors of Recombinant Selenoprotein Glutathione Peroxidase 1 (GPX1) (AID 1845191); further: nearly all actives have a fitted effect of over 65% in size
# Details: recombinant GPX1, GR-coupled NADPH fluorescence, 15 min; series mostly up to 48.8 µM; activity, negative = inhibition: at the top concentration
# Summary of the method: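 GR-coupled readout: NADPH consumption tracked by fluorescence, ex 340/em 450 nm, at t=0 and after 15 min at RT. Final mix 10 nM GPX1, 1 mM GSH, 0.5 mM CHP, 0.5 mM NADPH, 100 nM GR, 0.01% BSA, following 30 min enzyme–compound preincubation.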
# Potency means the concentration at half of the fitted maximal effect.
Structure (SMILES),outcome,"activity, negative = inhibition",Potency
Fc1ccc(Cl)cc1-c1nc(Nc2ccncc2)c2nccnc2n1,inactive,–,–
COCCNCCCn1c(C(=O)CF)c(-c2ccc(C)cc2)c2c(N)ncnc21,inactive,–,–
Cc1ccc(-n2nc(C(C)(C)C)cc2NC(=O)Nc2ccc(OCCN3CCOCC3)c3ccccc23)cc1,inactive,–,–
CCOc1cc(N2CCC(O)CC2)ccc1Nc1ncc2c(n1)N(C)c1ccccc1C(=O)N2C,–,2.23% (inactive),–
COc1ccc2c3n(c(=NC(=O)c4cccnc4)nc2c1OC)CCN3,–,0.782% [at 4.49 µM] (inactive),–
Cc1c(CCOc2ccc(C(=O)O)cc2)c2cc(Cl)ccc2n1C(c1ccccc1)c1ccccc1,–,1.75% (inactive),–
COc1ccccc1[C@H](c1cccc2ccccc12)[C@@](C)(C#N)C(=O)N1CCC(c2cccc(C(F)(F)F)c2)CC1,inactive,–,–
c1ccc(-c2nn3c(c2-c2ccnc4cc(OCCN5CCOCC5)ccc24)CCC3)nc1,inactive,–,–
COc1ccccc1-c1cccc(-c2c(O)c3cc(C#N)c(Cl)cc3[nH]c2=O)c1,inactive,–,–
CCn1c(-c2nonc2N)nc2c(C#CC(C)(C)O)ncc(OC[C@H]3CCCNC3)c21,inactive,–,–
N#CC[C@H](C1CCCC1)n1cc(-c2ncnc3[nH]ccc23)cn1,–,–,25.5 µM (active)
Oc1cccc(-c2nc(N3CCOCC3)c3oc4ncccc4c3n2)c1,inactive,–,–
COc1ccc(C2=N[C@H](c3ccc(Cl)cc3)[C@H](c3ccc(Cl)cc3)N2C(=O)N2CCNC(=O)C2)c(OC(C)C)c1,inactive,–,–
CN[C@@H](C)C(=O)N[C@H]1CCCC[C@H]2CC[C@@H](C(=O)N[C@@H](c3ccccc3)c3cn(CCCCc4ccc(CCCCn5cc([C@@H](NC(=O)[C@@H]6CC[C@@H]7CCCC[C@H](NC(=O)[C@H](C)NC)C(=O)N76)c6ccccc6)nn5)cc4)nn3)N2C1=O,inactive,–,–
